Several values for one entry are separate records, joined by “and”; a condition that tells them apart may be missing. Equal values may be shown once. Inconclusive results are not listed. Activity calls are given as the source filed them. Calls come from the whole dose curve.
What was measured:
[1] = target: Acetylcholinesterase (Homo sapiens) (UniProt P22303); assay: Acetylcholinesterase (AChE) small molecule antagonists: colormetric cell-based qHTS assay (AID 1347395); note: nearly all actives have a fitted effect of over 30% in size; note: potency is the fitted concentration of half-maximal effect
Summary of the method: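 SH-SY5Y cells, plated overnight at 37 C, were exposed to compounds for 30 min at 37 C and 5% CO2. Acetylthiocholine plus DTNB was then added, and thiocholine from endogenous AChE was quantified colorimetrically after 90 min at 37 C.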

[2] = target: Acetylcholinesterase (Homo sapiens) (UniProt P22303); assay: Acetylcholinesterase (AChE) small molecule antagonists: enzyme-based qHTS assay (AID 1347397); settings: Potency: AChE enzyme activity inhibition; outcome: AChE enzyme activity inhibition; note: nearly all actives have a fitted effect of over 55% in size; note: potency is the fitted concentration of half-maximal effect
Summary of the method: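 Absorbance-based detection of thiocholine with DTNB served as the read-out. Recombinant human AChE was exposed to compound for 30 min at RT before a 10 min RT incubation with acetylthiocholine.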

[3] = target: Acetylcholinesterase (Homo sapiens) (UniProt P22303); assay: Acetylcholinesterase (AChE) small molecule antagonists: fluorescence cell-based qHTS assay (AID 1347398); settings: Potency: AChE activity; outcome: AChE activity; note: nearly all actives have a fitted effect of over 50% in size; note: potency is the fitted concentration of half-maximal effect
Summary of the method: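 Fluorimetric cell-based assay: intact SH-SY5Y cells, 30 min compound preincubation at 37 C, acetylthiocholine substrate with thiol probe Thiolite Green, 40 min RT development, fluorescence 490/520 nm.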

[4] = target: Acetylcholinesterase (Homo sapiens) (UniProt P22303); assay: Acetylcholinesterase (AChE) small molecule antagonists: enzyme-based qHTS assay with human liver microsomes (AID 1347399); settings: Potency: qHTS inhibition; outcome: qHTS inhibition; note: nearly all actives have a fitted effect of over 60% in size
Summary of the method: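 Recombinant human AChE (50 mU/mL in the enzyme mix) and human liver microsomes (0.25 mg/mL final) were preincubated with compound and NADPH (0.25 mg/mL final) for 30 min at 37 C. Acetylthiocholine/DTNB was then added; thiocholine was read colorimetrically after 10 min at room temperature.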
% is set by controls: 0 for no effect and ±100 for the full control effect.

Sequence of Acetylcholinesterase (Homo sapiens) (P22303 whole entry, looked up): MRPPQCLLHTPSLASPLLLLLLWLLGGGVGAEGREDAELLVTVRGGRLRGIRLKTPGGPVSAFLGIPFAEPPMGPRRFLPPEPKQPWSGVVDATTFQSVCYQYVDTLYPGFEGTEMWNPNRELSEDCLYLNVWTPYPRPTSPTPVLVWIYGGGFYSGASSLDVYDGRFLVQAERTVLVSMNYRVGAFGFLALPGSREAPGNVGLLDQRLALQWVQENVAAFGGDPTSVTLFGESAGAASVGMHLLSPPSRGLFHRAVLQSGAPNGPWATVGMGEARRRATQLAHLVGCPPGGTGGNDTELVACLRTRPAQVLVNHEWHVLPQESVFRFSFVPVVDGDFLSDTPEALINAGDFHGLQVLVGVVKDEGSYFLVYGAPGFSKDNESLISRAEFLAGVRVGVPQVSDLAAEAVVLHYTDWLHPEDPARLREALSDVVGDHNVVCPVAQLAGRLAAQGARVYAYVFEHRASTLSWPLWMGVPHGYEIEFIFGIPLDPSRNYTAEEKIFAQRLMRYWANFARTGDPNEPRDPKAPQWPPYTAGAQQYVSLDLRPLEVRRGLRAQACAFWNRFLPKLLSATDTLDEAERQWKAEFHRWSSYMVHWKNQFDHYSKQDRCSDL

CC1CCCNC1 (stereo not given)
inactive: Potency [1] | Potency [2] | Potency [3] | Potency [4]

CCC(O)OC(O)CC (stereo not given)
inactive: Potency [1] | Potency [2] | Potency [3] | Potency [4]

Oc1ccccc1C=NCc1ccccc1
inactive: Potency [1] | Potency [2] | Potency [3] | Potency [4]

CC(=O)CC(C)(C)C1CCCCC1
inactive: Potency [1] | Potency [2] | Potency [3] | Potency [4]

CCCOC(=O)c1ccc(C(=O)OCCC)nc1
inactive: Potency [1] | Potency [2] | Potency [3] | Potency [4]

CCCCCCCCCCOC(=O)c1ccccc1C(=O)OCCCCCCCC
inactive: Potency [1] | Potency [2] | Potency [3] | Potency [4]

Cc1cc(=O)[nH]c(=O)[nH]1
inactive: Potency [1] | Potency [2] | Potency [3] | Potency [4]

CCCCCCCCOCCC#N
inactive: Potency [1] | Potency [2] | Potency [3] | Potency [4]

CC(=O)OC(C)OC(C)=O
inactive: Potency [1] | Potency [2] | Potency [3] | Potency [4]

CCCCCCCCNC(C)C(O)c1ccc(SC(C)C)cc1 (stereo not given)
inactive: Potency [1] | Potency [2] | Potency [3] | Potency [4]

C1COCO1
inactive: Potency [1] | Potency [2] | Potency [3] | Potency [4]

CN(C(=O)CN(CCO)CC(=O)N(C)C(C)(C)Cc1ccccc1)C(C)(C)Cc1ccccc1
inactive: Potency [1] | Potency [2] | Potency [3] | Potency [4]

Cc1cccc(C)c1O
inactive: Potency [1] | Potency [2] | Potency [3] | Potency [4]

C[Si](C)=O
inactive: activity, negative = inhibition [1] -2.31% [at 10.5 µM] | activity change, negative = inhibition [2] -1.81% [at 10.5 µM] | activity change, negative = inhibition [3] 0.274% [at 10.5 µM] | activity change, negative = inhibition [4] -0.0165% [at 10.5 µM]

OCCc1ccccc1
inactive: Potency [1] | Potency [2] | Potency [3] | Potency [4]

O=C1OC(=O)c2cccc3cccc1c23
inactive: Potency [1] | Potency [2] | Potency [3] | Potency [4]

O=C(O)c1ccc2cc(C(=O)O)ccc2c1
inactive: Potency [1] | Potency [2] | Potency [3] | Potency [4]

Oc1ccc(-c2ccccc2)c(Cl)c1
inactive: Potency [1] | Potency [2] | Potency [3] | Potency [4]

O=C(c1ccccc1)c1ccccc1O
inactive: Potency [1] | Potency [2] | Potency [3] | Potency [4]

CCN1C(=O)c2ccccc2C1Nc1ccc(OCCN2CCCCC2)cc1 (stereo not given)
inactive: Potency [1] | Potency [2] | Potency [3] | Potency [4]

COc1cc(NS(=O)(=O)c2ccc(N)cc2)ncn1
inactive: Potency [1] | Potency [2] | Potency [3] | Potency [4]

NCCCN1CCN(CCCN)CC1
inactive: Potency [1] | Potency [2] | Potency [3] | Potency [4]

CN/C(=C\[N+](=O)[O-])NCCSCc1csc(CN(C)C)n1
active: Potency [1] 11.2 µM and 13.8 µM | Potency [2] 35.6 µM and 27.5 µM | Potency [3] 35.6 µM
inactive: Potency [4]

C=COCCCCO
inactive: Potency [1] | Potency [2] | Potency [3] | Potency [4]

CC1(C)CO[C@@H](CC(=O)O)CN1
inactive: Potency [1] | Potency [2] | Potency [3] | Potency [4]

CCC(=O)OC
inactive: Potency [1] | Potency [2] | Potency [3] | Potency [4]

O=c1[nH]c(=O)c2ccccc2o1
inactive: Potency [1] | Potency [2] | Potency [3] | Potency [4]

Nc1cccc2c1CN(C1CCC(=O)NC1=O)C2=O (stereo not given)
inactive: Potency [1] | Potency [2] | Potency [3] | Potency [4]

CC/C=C1/OC(=O)c2ccccc21
inactive: Potency [1] | Potency [2] | Potency [3] | Potency [4]

C/C(C=O)=C\c1ccccc1
inactive: Potency [1] | Potency [2] | Potency [3] | Potency [4]

— PubChem BioAssay (Tox21)
